# Inconclusive results are not listed. Activity calls are given as the source filed them. Calls follow the shape of the dose curve; as a rule, active = well fitted inhibition curve with a large enough effect; inconclusive = small, poorly fitted or top-dose-only effect; inactive = no such curve, though single readings can be large or run the other way.
# Test: qHTS Screen of the MIPE 4.0 Collection Against Ewings Sarcoma (RDES) (AID 1259252); also: nearly all actives have a fitted effect of over 35% in size
# Conditions: RD-ES Ewing sarcoma viability, CellTiter-Glo, 48 h; series mostly up to 45.8 µM
# Source text: There is a large unmet medical need for treatments for Ewing sarcoma, a pediatric sarcoma. We sought to identify compounds that inhibited Ewing sarcoma cells in vitro with the goal to then test promising drugs in two drug combinations in vitro to look for synergistic drug combinations. Promising combinations would then proceed to additional validation, including in vivo testing.
# Using the NCATS developed oncology compound library called the Mechanism of Interrogation Plate (MIPE), four Ewing sarcoma cell lines were evaluated (TC32, TC71, RDES, EW8). Compounds, in a 12-point titration series, were incubated with cells for 48 hours and the read out was cell viability (CellTiter-Glo from Promega). These initial experiments were used to select appropriate concentrations of each single agent for subsequent two-drug matrix combinations such that the concentrations in the matrices would span both activity and non-activity.
# Cells, in the log phase of growth, were seeded in 5 uL of RPMI plus 5% FBS, […] L-glutamine, 100 U/ml penicillin and 100 ug/ml streptomycin into 1536-well solid-bottom white tissue culture treated Greiner Bio One Plates (789173-F) using a MultiDrop Combi (Thermofisher Scientific) dispenser and a small sterile cassette. One column was media alone to be used as a :"no cells" control. The plates were then covered with sterilized stainless steel gasketed lids from Kalypsys. After allowing cells to attach for 4 hours, 23 nL of test compound or control (negative control DMSO and positive control 9.2 uM Bortezomib-final) were added from a 1536-well polypropylene compound source plate to each well using a 1536 head pin tool from Kalypsys. Cells were then incubated for 48 hours at 37C, 95% relative humidity and 5% CO2. After 48 hours, plates were removed from the incubator and 3 uL of CellTiter-Glo (Promega) was added using an Aurora Flying Reagent Dispenser Bioraptor. Plates were incubated at room temperature for 10 minutes prior to reading the luminescence on the Viewlux (PerkinElmer). The relative luciferase units are used to calculate the percent activity using the activity of DMSO in the cells and no cells columns for normalization of no inhibition and full inhibition respectively.
# Potency is read from the fitted curve at half-maximal effect.
row,Structure (SMILES),Potency
1,Cc1nc2cnc3ccc(C#Cc4cccnc4)cc3c2n1-c1ccc(C(C)(C)C#N)cc1,132 nM (active)
2,CC[C@H]1CN2CCc3cc(OC)c(OC)cc3[C@H]2C[C@@H]1C[C@@H]1NCCc2cc(OC)c(OC)cc21,93.5 nM (active)
3,NC(=O)c1c(OCc2c(F)cc(Br)cc2F)nsc1NC(=O)NCCCCN1CCCC1,16600 nM (active)
4,COc1cc(C(C)C)c2c(c1)S(=O)(=O)N(COc1cc(=O)n3cccc(OCCN4CCCCC4)c3n1)C2=O,10500 nM (active)
5,CN1CCN(Cc2ccc(NC(=O)Nc3ccc(Oc4cc(NC(=O)C5CC5)ncn4)cc3)cc2C(F)(F)F)CC1,372 nM (active)
6,COc1cc2nccc(Oc3ccc(NC(=O)C4(C(=O)Nc5ccc(F)cc5)CC4)cc3)c2cc1OC,1320 nM (active)
7,COc1cc(-c2nn(C3CCC(N4CCN(C(C)=O)CC4)CC3)c3ncnc(N)c23)ccc1NC(=O)c1cc2ccccc2n1C (stereo not given),1870 nM (active)
8,Cc1cc(Nc2cc(CN3CCOCC3)c3nc(C)c(Cc4ccc(Cl)cc4F)n3n2)n[nH]1,16600 nM (active)
9,C=CC(=O)Nc1cccc(Oc2nc(Nc3ccc(N4CCN(C)CC4)cc3)ncc2Cl)c1,2350 nM (active)
10,CC=C1NC(=O)[C@H]2CSSCCC=C[C@H](CC(=O)N[C@H](C(C)C)C(=O)N2)OC(=O)[C@H](C(C)C)NC1=O,14.8 nM (active)
11,CC(C)(C)c1cc(C(C)(C)C)c(NC(=O)c2c[nH]c3ccccc3c2=O)cc1O,inactive
12,CCNC(=O)Nc1ccc2ncc(Nc3ccc(C)cc3)nc2n1,332 nM (active)
13,COc1ccc(C=Cc2cc(OC)c(OC)c(OC)c2)cc1O,inactive
14,CC1(C)O[C@@H]2C[C@@H]3[C@H]4C[C@@H](F)C5=CC(=O)C=C[C@]5(C)[C@@]4(F)[C@@H](O)C[C@]3(C)[C@]2(C(=O)CO)O1,inactive
15,CC(C)(O)CCc1ccc(OCc2cc(-c3cccc(OC(F)F)c3)c3ncccc3c2)cc1,inactive
16,Cc1cc(Nc2cc(NC(=O)c3c(Cl)cccc3Cl)ccn2)nc(N)n1,332 nM (active)
17,Nc1ncnc2c1c(-c1cccc(OCc3ccccc3)c1)cn2C1CC(CN2CCCC2)C1 (stereo not given),23500 nM (active)
18,COc1cc2c(Oc3ccc(NC(=O)C4(C(=O)Nc5ccc(F)cc5)CC4)cc3F)ccnc2cc1OCCCN1CCOCC1,16600 nM (active)
19,Cn1cc(-c2[nH]c3cc(NC(=O)[C@H](N)C4CCCCC4)cc4c3c2C=NNC4=O)cn1,833 nM (active)
20,COc1cccc2nc(-c3cccs3)nc(NN3C(=O)C=C(C)C3=O)c12,2960 nM (active)

row,Structure (SMILES),Potency
1,CC1COC2(CCN(c3nc(=O)c4cc(C(F)(F)F)cc([N+](=O)[O-])c4s3)CC2)O1 (stereo not given),inactive
2,Clc1cccc(-n2nnnc2NCc2ccccc2Oc2ccccn2)c1Cl,inactive
3,Cc1cc(Nc2ncnc3ccc(-c4ccc(CNCCS(C)(=O)=O)o4)cc23)ccc1Oc1ccn2ncnc2c1,18700 nM (active)
4,c1ccc2c(CCNc3ccc(Nc4ccncc4)cc3)c[nH]c2c1,16600 nM (active)
5,O=C(NCCS(=O)(=O)c1ccc(C(F)(F)F)cn1)c1ccc(Cl)cc1,inactive
6,COc1cc2c(Oc3ccc(-c4cnc(Nc5ccc(F)cc5)n(C)c4=O)cc3F)ccnc2cc1OCCCN1CCOCC1,20900 nM (active)
7,COc1cc(=C2C=c3ccccc3=N2)[nH]c1=Cc1[nH]c(C)cc1C,1870 nM (active)
8,COc1ccc(-n2nc(C(N)=O)c3c2C(=O)N(c2ccc(N4CCCCC4=O)cc2)CC3)cc1,inactive
9,Cc1ccc(-c2ncn(-c3ccc(Nc4nccc(-c5cccc(N6CCOCC6)c5)n4)cc3)n2)cn1,74.3 nM (active)
10,CCN1CCN(Cc2ccc(-c3cc4c(N[C@H](C)c5ccccc5)ncnc4[nH]3)cc2)CC1,inactive
11,CN(C)CC(C)(C)CNc1nn2c(-c3ccccc3)nnc2cc1C1CCC1,418 nM (active)
12,COc1cc2ncnc(Nc3ccc(F)c(Cl)c3)c2cc1NC(=O)C=CCN1CCCCC1,16600 nM (active)
13,Cc1ccc(C(=O)Nc2cccc(C(F)(F)F)c2)cc1-c1ccc2nc(NCCN3CCOCC3)ncc2c1,14800 nM (active)
14,COCCOc1ccc2c(c1)ncn2-c1ccc2cccc(N3CCC(N)CC3)c2n1,18700 nM (active)
15,COc1cc2c(Nc3ccc(NC(=O)c4ccccc4)cc3)ncnc2cc1OCCCN1CCOCC1,23500 nM (active)
16,CCc1c2c(nc3ccc(O)cc13)-c1cc3c(c(=O)n1C2)COC(=O)[C@]3(O)CC,2.1 nM (active)
17,COC(=O)C[C@](O)(CCCC(C)(C)O)C(=O)O[C@@H]1C(OC)=C[C@]23CCCN2CCc2cc4c(cc2[C@H]13)OCO4,inactive
18,Cc1nc2ccc(CN(C)c3ccc(C(=O)N[C@@H](CCC(=O)O)C(=O)O)s3)cc2c(=O)[nH]1,16.6 nM (active)
19,CCC[C@H](NC(=O)C(C#N)=Cc1cccc(Br)n1)c1ccccc1,7430 nM (active)
20,CNC(=O)c1ccccc1Nc1nc(Nc2ccc(N3CCOCC3)cc2OC)ncc1Cl,11800 nM (active)

# Source: PubChem BioAssay (NCATS)
